Vaccinia Venus = inhibitors of vaccinia virus (Venus reporter); 0.46% of 330,000 active; Potency, µM (series often up to 36.5 µM), inactives show top-dose activity change, negative = inhibition, hits mostly inhibitors; Vaccinia virus Venus reporter expression, fluorescence; calls by dose curve; tested in A549 cells; also: potency is read from the fitted curve at half-maximal effect; nearly all actives have a fitted effect of over 30% in size
Vaccinia mCherry = inhibitors of vaccinia virus infection (mCherry reporter signal); 0.63% of 310,000 active; Vaccinia virus mCherry reporter infection, fluorescence; Potency, µM (titrated, usually from 36.5 µM), for the others: at the top dose activity change, negative = inhibition, usual class: inhibitors; calls by dose curve; tested in A549 cells; also: potency is read from the fitted curve at half-maximal effect; nearly all actives have a fitted effect of over 35% in size
Sm TGR block = blocks Schistosoma mansoni thioredoxin glutathione reductase; Q962Y6; purified TGR, DTNB reduction, TNB absorbance 405 nm; Potency, µM (titrated, usually from 114 µM), for inactives: top-dose activity change, negative = inhibition, usual class: inhibitors; 3% of 360,000 active; also: potency is read from the fitted curve at half-maximal effect; nearly all actives have a fitted effect of over 60% in size
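Kinetic colorimetric format: TGR-catalysed, NADPH-driven DTNB reduction monitored via TNB absorbance. Enzyme dispensed at 20 nM; compound exposure 15 min at room temperature before reaction start.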
HCMV inh = inhibitors of human cytomegalovirus | HFF cells, HCMV-luciferase reporter, 72 h; hits give low values | activity change, negative = inhibition, % at 57.5 µM | 4.5% of 410,000 active | AID 1259415; in the data active = activity change below about -60%; inconclusive = no clear call, values can overlap the other calls; inactive = above about -39%
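Screen run at 2 compound doses on HFFs infected with reporter HCMV, MOI 1 PFU/cell. Luciferase activity from cell lysates at 72 h post infection gave inhibition relative to buffer-only and Salinomycin wells.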
HCV inhibitor = HCV inhibition | 3.4% of 340,000 active | Potency, µM (series often up to 41.8 µM), for the others: top-dose activity change, negative = inhibition, most hits filed as inhibitors | Huh7.5.1 HCVcc-Cre infection, luciferase reporter, 44 h; also: potency is read from the fitted curve at half-maximal effect
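Luciferase read-out (15 sec integration) after a 15 min room-temperature substrate step quantifies HCVcc-Cre infection. Cells, 1,000 per well, had compound added 4 h post-plating, then virus at ~0.5 moi, and were cultured 44 h.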
FMDV antiviral = blocks foot and mouth disease virus; FMDV antiviral cell-based qHTS; Potency, µM (titrated, usually from 57.9 µM), for the others: at the highest dose activity change, negative = inhibition, hits mostly inhibitors; 1.2% of 410,000 active; AID 1159524; calls by dose curve; tested in HEK293T cells; also: read-out not given here; potency is read from the fitted curve at half-maximal effect; nearly all actives have a fitted effect of over 45% in size
* marks the source's active call; other numbers are inactive results; i = inactive; ? = inconclusive; nt = not tested or not shown; ! = not confirmed by another sample; [ ] = remark or other dose. In the library only some 9.3% were active in any assay of this set; here they are far more common. Unless noted, calls follow the shape of the dose curve; as a rule, active = well fitted curve in the direction sought with a large enough effect; inconclusive = small, poorly fitted or top-dose-only effect, or another doubt; inactive = no such curve, though single readings can be large; an effect the other way counts as inactive or inconclusive. % is scaled to controls: 0 for no effect and ±100 for the full control effect.

SMILES	Vaccinia Venus	Vaccinia mCherry	Sm TGR block	HCMV inh	HCV inhibitor	FMDV antiviral
CC(=O)Nc1ccc(NC(=O)c2cccc(S(=O)(=O)N3CCCCCC3)c2)cc1	-26.7%	-9.9%	nt	1.9	?	-14.9%
N#Cc1ccc(CSc2nnc(-c3cccc(S(=O)(=O)N4CCCCC4)c3)o2)cc1	?	nt	-9.1%	-66.4*	?	-28.3%
CCO[C@@H]1OC(C(=O)N2CCN(Cc3ccc4c(c3)OCO4)CC2)=C[C@H](c2coc3ccccc3c2=O)[C@H]1CCCO	-12.9%	i	-15.6%	-89.1*	-25.2%	-28.6%
COc1ccc(NS(=O)(=O)c2cccc(C(=O)NCCCN3CCCC3=O)c2)cc1	-12.6%	i	0.8%	-4.1	-3.2%	-12.1%
N#CC(C#N)=C1C=CC=CN1/C(=C\c1ccco1)C(=O)c1ccccc1	?	?	2.82µM*	-99.6*	?	?
O=C1c2cccc3cccc(c23)C(=O)N1CCN1CCN(CC(O)COCc2ccc(Cl)cc2)CC1 (stereo unspecified)	?	11.2µM*	-1.8%	-79.2*	11.2µM*	?
Cc1cc(NC(=O)CN2CCN(S(=O)(=O)c3ccc4ccccc4c3)CC2)no1	-8.6%	i	-0.5%	-14.4	10.6%	-3.0%
CCc1nn(C(C)C(=O)NC(C)CCc2ccco2)c(=O)c2cc3occc3n12 (stereo unspecified)	-14.6%	nt	0.0%	nt	10µM*	2.2%
O=C(Cc1ccccc1[N+](=O)[O-])Nc1ccc2c(c1)OCO2	-6.9%	i	nt	-23.8	-0.4%	21.7%
Cc1ccccc1C(=O)Nc1ccccc1N1CCN(C(=O)c2ccccc2)CC1	-8.2%	-14.1%	-8.8%	-73.3*	-15.0%	-17.4%
OC(CSc1c(Cl)cccc1Cl)CN1CCN(c2ccc(F)cc2)CC1 (stereo unspecified)	nt	nt	-8.8%	50.3	?	?
COc1cc2c(NC3CCN(C)CC3)nc(N3CCCN(C)CC3)nc2cc1OCCCCCN(C)C	12.6µM*	?	nt	nt	nt	nt
CC(=O)c1ccc(NC(=O)C2C3C=CC(O3)C2C(=O)O)cc1 (stereo unspecified)	-9.8%	-8.8%	-6.1%	20.3	11.9%	1.4%
O=C1C=C(NCc2ccccc2)CCC1	-10.2%	i	-3.2%	-13.2	10.5%	-19.3%
O=C(Cc1ccccc1)CC(CC(=O)c1ccccc1)c1ccccc1 (stereo unspecified)	-15.4%	-6.1%	nt	-34.9	nt	-0.5%
C=CCC[C@H](Cc1ccc(F)cc1)C(=O)O[C@H](CNC(=O)[C@@H](CC=C)CC(=O)N(CCO)Cc1ccccc1)c1ccccc1	-18.1%	2.0%	nt	4.5	?	39.8µM*
CC(C)CN(CC(C)C)c1ccc(C=C2C(=O)NC(=S)NC2=O)cc1[N+](=O)[O-]	-5.6%	-8.8%	1.12µM*	-12.8	-11.3%	?
Cc1nc2c(C)c(C)c(C)c(C)c2nc1C	-0.7%	i	-8.2%	?	7.1%	7.1%
Cc1cc([N+](=O)[O-])ccc1NC(=O)C[n+]1ccc(N(C)C)cc1	-12.4%	-3.2%	0.6%	-99.9*	5.6%	-11.5%
Oc1ccccc1/C=N/Nc1nccnc1Cl	nt	nt	0.3%	-100.3*	?	38.2%
CCN=c1scc(C)n1/N=C/c1ccc(O)c(O)c1O	-0.7%	-15.1%	20µM*	-2.0	-4.9%	2.7%
COc1ccc2cc3[n+](cc2c1OC)CCc1cc2c(cc1-3)OCO2	?	-16.5%	-5.7%	-95.6*	?	?
O=c1cc2c(nn1Cc1ccccc1)-c1ccccc1CC2	2.0%	i	17.9%	-100.3*	6.8%	-16.2%
O=C(Nc1ccccc1N1CCCCC1)c1ccc(Cl)c([N+](=O)[O-])c1	?	-20.7%	1.7%	24.5	12.6µM*	?
O=C(CSC1=NNC(c2ccccn2)S1)Nc1ccccc1 (stereo unspecified)	nt	nt	?	-97.5*	14.1µM*	4.4%
SMILES	Vaccinia Venus	Vaccinia mCherry	Sm TGR block	HCMV inh	HCV inhibitor	FMDV antiviral
CCC(/C=N/NC(=O)C(=O)N/N=C/C(CC)CC)CC	nt	nt	-14.7%	-36.4	14.4%	0.0%
OCC1(CCOc2ccccc2)CCN(Cc2nc3ccc(F)cc3[nH]2)CC1	38.0%	-5.5%	-24.5%	-61.8*	-21.4%	?
Cc1c(Br)c([N+](=O)[O-])nn1CC(=O)Nc1c(C)n(C)n(-c2ccccc2)c1=O	nt	nt	-0.6%	-102.0*	3.5%	-5.0%
O=c1[nH]c(CN2CCN(C/C=C/c3ccccc3)CC2)nc2cc(Cl)ccc12	-21.7%	-28.9%	-8.0%	0.7	14.1µM*	-22.7%
Cc1nc2sc(C(c3ccccc3)N3CCOCC3)c(O)n2n1 (stereo unspecified)	-3.2%	i	-5.1%	-1.6	-1.9%	nt
N=C1S/C(=C\c2ccco2)C(=O)N1c1ccc2c(c1)OCO2	-5.0%	-12.7%	nt	?	?	12.3%
CCC(=O)NC1=C(NC(C)c2ccccc2)C(=O)c2ccccc2C1=O (stereo unspecified)	4.6%	9.8%	?	-9.6	-2.2%	-13.8%
CCOc1ccccc1CN1CCC(Oc2ccc(C(=O)NCc3ccccn3)cc2)CC1	nt	nt	-22.8%	6.5	-26.5%	-21.4%
C=CCc1ccc(OCc2ccc(C(=O)Nc3ccc(NC(C)=O)cc3)o2)c(OC)c1	?	?	44.7µM*!	29.3	?	20.2%
c1ccc2c(c1)nc(N1CCOCC1)c1ccccc12	-11.6%	i	7.8%	-38.1	?	5.1%
O=C(Nc1cccc(S(=O)(=O)NC2=NCCCCC2)c1)c1cc(-c2ccccc2)nc2ccccc12	-14.0%	-3.5%	0.9%	-10.4	0.2%	-4.7%
Cc1ccc(CS(=O)(=O)CCC(=O)N2CCC3(CC2)OCCO3)cc1	-1.6%	-13.5%	-27.9%	31.2	3.3%	-22.9%
O=C(C[n+]1ccc(C(=O)c2ccccc2)cc1)Nc1cccc([N+](=O)[O-])c1	-1.6%	-1.9%	nt	6.3	nt	0.0%
Cc1ccc(N2C(=O)NC(=O)/C(=C/c3ccc(-c4ccc(C(=O)O)c(Cl)c4)o3)C2=O)cc1	nt	nt	?	?	-1.9%	-14.2%
COc1ccc(C(=O)Nc2ccc(C(=O)c3ccccc3)cc2)cc1	-12.7%[7.34 µM]	i[7.34 µM]	nt	?	?	?
CCOc1ccc(-c2nc3n(c(=O)c2C#N)CCCS3)cc1	-16.1%	nt	0.3%	-90.8*	?	-7.5%
Cc1c([N+](=O)[O-])c([N+](=O)[O-])nn1CC(=O)NCc1cccnc1	-2.5%	-5.8%	0.3%	-1.5	5.5%	-14.5%
Cc1ccc2c(c1)c(N=NC(N)=S)c(O)n2Cc1ccccc1	1µM*	0.891µM*	4.6%	-4.8	0.1%	-6.4%
Cc1ccc(NC(=O)c2ccc(-c3nn(C)c(=O)c4ccccc34)cc2)cc1	nt	nt	0.4%	-37.5	12.6µM*	?
COc1ccc2c(c1)-c1nc(-n3ncc(C(=O)NCC4CCCN(C)C4)c3C3CC3)ncc1CC2 (stereo unspecified)	0.3%	-14.3%	nt	nt	nt	-18.6%
Cc1ccc(/C=C2\NC(=S)NC2=O)cc1[N+](=O)[O-]	-6.7%	i	1.4%	-21.6	-0.9%	7.2%

Bioassay records deposited in PubChem BioAssay by National Center for Advancing Translational Sciences (NCATS).
